Test results from PubChem BioAssay (NCATS).
Inconclusive results are not listed. The source made the active and inactive calls. Unless noted, calls follow the shape of the dose curve; as a rule, active = well fitted curve in the direction sought with a large enough effect; inconclusive = small, poorly fitted or top-dose-only effect, or another doubt; inactive = no such curve, though single readings can be large; an effect the other way counts as inactive or inconclusive.

Assays:
[1] = target: Alpha-galactosidase (Coffea arabica) (UniProt Q42656); test: Counterscreen for Glucocerebrosidase Inhibitors: qHTS Assay for Coffee Bean alpha-Galactosidase at pH 4.5 (AID 957); also: series mostly up to about 77 µM
Sequence of Alpha-galactosidase (Coffea arabica) (Q42656 whole entry, looked up): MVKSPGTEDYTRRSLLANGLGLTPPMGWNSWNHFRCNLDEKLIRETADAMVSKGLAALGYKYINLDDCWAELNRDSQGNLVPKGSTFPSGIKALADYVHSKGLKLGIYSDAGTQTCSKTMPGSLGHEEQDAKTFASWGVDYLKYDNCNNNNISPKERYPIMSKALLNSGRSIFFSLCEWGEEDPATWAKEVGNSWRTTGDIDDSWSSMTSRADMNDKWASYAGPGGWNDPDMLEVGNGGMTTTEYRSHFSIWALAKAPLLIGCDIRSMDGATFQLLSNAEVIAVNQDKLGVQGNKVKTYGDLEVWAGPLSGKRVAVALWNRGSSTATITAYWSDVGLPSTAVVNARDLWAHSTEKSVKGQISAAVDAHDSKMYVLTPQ
How it was run: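 Fluorogenic read-out: 4-methylumbelliferone at Ex 365/Em 440 nm after NaOH/glycine stop (pH 10). Enzyme 2 nM, 4-MU-alpha-galactoside 80 uM, citrate buffer pH 4.5, 20 min RT; normalized to no-enzyme and enzyme controls.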

[2] = target: Alpha-galactosidase (Coffea arabica) (UniProt Q42656); test: Counterscreen for Glucocerebrosidase Inhibitors: qHTS Assay for Coffee Bean alpha-Galactosidase at pH 5.9 (AID 998)
How it was run: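 In 50 mM citric acid pH 5.9 with 0.005% Tween-20, coffee bean enzyme hydrolyses 80 uM 4-MU alpha-D-galactopyranoside over 20 min at RT. Activity is normalized to controls; AC50 comes from Hill-modelled concentration-response data.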

[3] = Validation screen for inhibitors of Lassa infection (AID 463096; calls by dose curve)
[4] = Inducers of the Endoplasmic Reticulum Stress Response (ERSR) in human glioma: Validation (AID 504836)
How it was run: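 Stably transfected U87-MG human glioma cells carrying a GRP78-based luminescent sensor were seeded at 1000 cells/well, pin-dosed with compounds and incubated 16 h. Luciferase reagent was then added, and end-point luminescence was read after 10 min at room temperature.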

[5] = qHTS for Inhibitors of the Functional Ribonucleoprotein Complex (vRNP) of Lassa (LASV) Arenavirus: LASV Primary Screen - GLuc reporter signal (AID 1347082; calls by dose curve; tested in HEK293 reporter line; also: series mostly up to about 57 µM; nearly all actives have a fitted effect of over 60% in size)
[6] = qHTS for Inhibitors of the Functional Ribonucleoprotein Complex (vRNP) of Lassa (LASV) Arenavirus: Viability assay - alamar blue signal for LASV Primary Screen (AID 1347083; calls by dose curve; tested in HEK293 reporter line; also: series mostly up to about 57 µM; nearly all actives have a fitted effect of over 80% in size)
[7] = qHTS for Inhibitors of the Functional Ribonucleoprotein Complex (vRNP) of Lymphocytic Choriomeningitis Arenaviruses (LCMV): Viability assay - alamar blue signal for LCMV Primary Screen (AID 1347085; calls by dose curve; tested in HEK293 reporter line; also: series mostly up to about 57 µM; nearly all actives have a fitted effect of over 80% in size)
[8] = target: Nucleoprotein (Lymphocytic choriomeningitis virus (strain Armstrong)) (UniProt P09992); test: qHTS for Inhibitors of the Functional Ribonucleoprotein Complex (vRNP) of Lymphocytic Choriomeningitis Arenaviruses (LCMV): LCMV Primary Screen - GLuc reporter signal (AID 1347086; calls by dose curve; also: series mostly up to about 57 µM; nearly all actives have a fitted effect of over 70% in size)
Sequence of Nucleoprotein (Lymphocytic choriomeningitis virus (strain Armstrong)) (P09992 whole entry, looked up): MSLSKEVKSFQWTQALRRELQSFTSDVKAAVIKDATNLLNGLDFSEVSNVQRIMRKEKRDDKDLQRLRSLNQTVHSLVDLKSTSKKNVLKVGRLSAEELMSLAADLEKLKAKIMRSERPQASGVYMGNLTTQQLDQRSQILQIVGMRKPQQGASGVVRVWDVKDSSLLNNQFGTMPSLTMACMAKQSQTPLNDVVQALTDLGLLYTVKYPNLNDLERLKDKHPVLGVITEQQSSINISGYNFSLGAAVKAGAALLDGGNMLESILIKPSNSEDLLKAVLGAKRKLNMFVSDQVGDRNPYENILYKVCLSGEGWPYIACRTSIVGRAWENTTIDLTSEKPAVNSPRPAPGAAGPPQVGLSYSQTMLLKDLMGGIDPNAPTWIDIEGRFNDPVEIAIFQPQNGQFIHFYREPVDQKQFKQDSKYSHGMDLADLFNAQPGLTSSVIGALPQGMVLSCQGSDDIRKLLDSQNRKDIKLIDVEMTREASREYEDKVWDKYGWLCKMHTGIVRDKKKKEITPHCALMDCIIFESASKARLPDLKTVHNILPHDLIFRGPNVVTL

Measured: Potency

N[C@@H](CS(=O)O)C(=O)O
inactive: all assays above

C[C@@H]1C(=O)NC2=Nc3cccc(Cl)c3CN21
inactive: all assays above

CC(N)=O
inactive: all assays above
